# From PubChem BioAssay (NCI)
# About 83,000 compounds went through this panel and 20% of them were active in at least one assay; those are over-represented in the sample as a whole.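 Results are percent growth after 48 hours of single-concentration exposure. 100 means growth as in untreated cells, lower positive values show inhibition; negative values down to -100 show cell death.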 The source made the active and inactive calls. How the source made its calls: active means growth percent below 10; inactive means the rest.
# System: MDA-MB-468 breast
# Assay: NCI-60 one-dose screen, 48 h (100 = growth as untreated, 0 = no growth, -100 = all killed)
# Conditions: 10 µM unless noted
row,Compound,growth
1,COc1ccc(/C=C/C(=O)/C=C/c2cc3ccc(Cl)cc3[nH]c2=O)cc1,87.2% (inactive)
2,O=C1c2ccccc2-c2ccccc2C1(Cl)Cl,-86.6% (active)
3,Cn1cc(-c2nonc2-c2cn(C)c3ccc(F)cc23)c2cc(F)ccc21,60.1% (inactive)
4,NS(=O)(=O)c1ccc(NC(=O)/C(=C\c2ccc(Cl)cc2Cl)NC(=O)c2ccccc2)cc1,110% (inactive)
5,COc1cccc(-c2nc3sccn3c2-c2ccnc(NCCNC(=O)Nc3cccc(C(F)(F)F)c3)n2)c1,39.6% (inactive)
6,COc1ccc(/C=N\NC(=O)CN2CCN(c3cc4c(cc3F)c(=O)c(C(=O)N/N=C/c3ccc(OC)c(OC)c3)cn4C3CC3)CC2)cc1OC,-27.6% (active)
7,Cc1ccccc1NC(=O)c1sc2nc(C)c(C(C)O)cc2c1N (stereo not given),39.5% (inactive)
8,N/C(=N\C(N)=N\c1nc2ccccc2s1)c1ccnc(Br)c1,96.6% (inactive)
9,O=S(=O)(Nc1ccc(Br)cc1)c1ccc(-c2cnc(C3CC3)o2)cc1,-12.4% (active)
10,Cc1cccc(-c2nc(N(C)c3ccc4ncsc4c3)c3ccccc3n2)n1,51% (inactive)
11,c1ccc(Nc2ccccn2)nc1,93.3% (inactive)
12,CNc1ccc(-c2cc(=O)oc3ccc(Cl)cc23)cc1,39.5% (inactive)
13,COc1ccc(/C=N/NC(=O)c2c(N)nn(C)c2Nc2ccccc2)cc1,-1.26% (active)
14,CCOc1nc(-c2ccccc2)cc2c(O)c(C(=O)N/N=C/c3ccc(O)cc3O)[nH]c(=O)c12,29.9% (inactive)
15,BrCc1cccc(C[P+](c2ccccc2)(c2ccccc2)c2ccccc2)c1,-12.4% (active)
